{"source": "the supplement of paper PMC6658780", "key": {"[1]": {"tested_on": "Klebsiella pneumoniae KPC-119", "assay": "percent growth inhibition of drug alone vs DMSO control; higher = more growth inhibition", "conditions": "antibiotic (0.125x MIC): none (0.1% DMSO)"}, "[2]": {"tested_on": "Klebsiella pneumoniae NCTC-13439", "assay": "percent growth inhibition of drug alone vs DMSO control; higher = more growth inhibition", "conditions": "antibiotic (0.125x MIC): none (0.1% DMSO)"}, "[3]": {"tested_on": "Klebsiella pneumoniae KPC-119", "assay": "percent growth inhibition of drug + antibiotic vs DMSO control; higher = more growth inhibition"}, "[4]": {"tested_on": "Klebsiella pneumoniae NCTC-13439", "assay": "percent growth inhibition of drug + antibiotic vs DMSO control; higher = more growth inhibition", "conditions": "antibiotic (0.125x MIC): tigecycline; 7 µM"}, "[5]": {"conditions": "antibiotic (0.125x MIC): colistin, 20 µM"}, "[6]": {"conditions": "antibiotic (0.125x MIC): colistin, 7 µM"}}, "note": "Where a name gives a salt, the structure may show the parent alone. ± gives the standard deviation of the averaged measurements."}
{"smiles": "O=C([O-])c1ccccc1-c1c2cc(Br)c(=O)cc-2oc2[c]([Hg+])c([O-])c(Br)cc12.[Na+].[Na+].[OH-]", "note": "[Merbromin]", "values": [{"measurement": "percent growth inhibition of drug alone", "setting": "[1]; 7 µM", "value": "1.39 ± 0.87", "unit": "%"}, {"measurement": "percent growth inhibition of drug alone", "setting": "[1]; 20 µM", "value": "7.86 ± 1.4", "unit": "%"}, {"measurement": "percent growth inhibition of drug alone", "setting": "[2]; 7 µM", "value": "-0.236 ± 1.4", "unit": "%"}, {"measurement": "percent growth inhibition of drug alone", "setting": "[2]; 20 µM", "value": "15.7 ± 0.91", "unit": "%"}, {"measurement": "percent growth inhibition", "setting": "[3]; antibiotic (0.125x MIC): gentamicin, 7 µM", "value": "2.44 ± 4", "unit": "%"}, {"measurement": "percent growth inhibition", "setting": "[3]; antibiotic (0.125x MIC): meropenem, 20 µM", "value": "99.619 ± 0.036", "unit": "%"}, {"measurement": "percent growth inhibition", "setting": "[4]", "value": "-5.98 ± 14", "unit": "%"}]}
{"smiles": "C=CCN1CC[C@]23c4c5ccc(O)c4O[C@H]2C(=O)CC[C@@]3(O)[C@H]1C5", "note": "[Naloxone hydrochloride]", "values": [{"measurement": "percent growth inhibition of drug alone", "setting": "[1]; 7 µM", "value": "-0.923 ± 1.2", "unit": "%"}, {"measurement": "percent growth inhibition of drug alone", "setting": "[1]; 20 µM", "value": "0.247 ± 1.1", "unit": "%"}, {"measurement": "percent growth inhibition", "setting": "[3]; [5]", "value": "-10.2 ± 2.5", "unit": "%"}]}
{"smiles": "C[N+]1([O-])[C@@H]2C[C@@H](OC(=O)[C@H](CO)c3ccccc3)C[C@H]1[C@@H]1O[C@@H]12", "note": "(stereo partly drawn) [Scopolamin-N-oxide hydrobromide]", "values": [{"measurement": "percent growth inhibition of drug alone", "setting": "[1]; 7 µM", "value": "-1.08 ± 2.3", "unit": "%"}, {"measurement": "percent growth inhibition of drug alone", "setting": "[1]; 20 µM", "value": "-2.41 ± 3.1", "unit": "%"}, {"measurement": "percent growth inhibition", "setting": "[3]; [5]", "value": "7.85 ± 0.11", "unit": "%"}]}
{"smiles": "C[C@]12CC[C@H](O)C[C@@H]1CC[C@@H]1[C@@H]2CC[C@]2(C)C(=O)CC[C@@H]12", "note": "[Epiandrosterone]", "values": [{"measurement": "percent growth inhibition of drug alone", "setting": "[1]; 7 µM", "value": "0.561 ± 2", "unit": "%"}, {"measurement": "percent growth inhibition of drug alone", "setting": "[1]; 20 µM", "value": "-1.04 ± 0.09", "unit": "%"}, {"measurement": "percent growth inhibition", "setting": "[3]; [6]", "value": "-6.74 ± 2.2", "unit": "%"}]}
{"smiles": "C#CCN(C)[C@H](C)Cc1ccccc1", "note": "[Selegiline hydrochloride]", "values": [{"measurement": "percent growth inhibition of drug alone", "setting": "[1]; 7 µM", "value": "-1.33 ± 2.5", "unit": "%"}, {"measurement": "percent growth inhibition of drug alone", "setting": "[1]; 20 µM", "value": "0.878 ± 0.49", "unit": "%"}, {"measurement": "percent growth inhibition", "setting": "[3]; [5]", "value": "4.23 ± 6.9", "unit": "%"}]}
{"smiles": "CCn1cc(C(=O)O)c(=O)c2cc3c(cc21)OCO3", "note": "[Oxolinic acid]", "values": [{"measurement": "percent growth inhibition of drug alone", "setting": "[1]; 7 µM", "value": "6.34 ± 3", "unit": "%"}, {"measurement": "percent growth inhibition of drug alone", "setting": "[1]; 20 µM", "value": "16.3 ± 9.5", "unit": "%"}, {"measurement": "percent growth inhibition", "setting": "[3]; [6]", "value": "37.9 ± 7.2", "unit": "%"}, {"measurement": "percent growth inhibition", "setting": "[3]; [5]", "value": "100.2 ± 0.18", "unit": "%"}]}
